Experimental findings from PubChem BioAssay (EPA / NIEHS) are described below.

“And” between values parts separate entries of the source, which are not always exact repeats. Equal entries are not always repeated. Where a structure was tested more than once in an assay, its records may differ in their call. The source made the active and inactive calls. The calls were made as follows: active = hit-call score of the fitted dose curve at least 0.9, where 1 is the maximum; inactive = score below 0.9.

A word on the AC50: it is the midpoint of the concentration-response curve, whichever way the signal moves.

Read-out in this assay: JUN Transcription Factor, JUN (gene 3725)
The experiment in a line: LTEA_HepaRG_JUN: Life Technologies and Expression Analysis (LTEA) Assay for JUN Transcription Factor using HepaRG (AID 2283513). To be noted: mRNA level, 48 h; actives raise or lower the signal. The method, boiled down: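 Read-out is JUN transcript level by TaqMan qRT-PCR, normalized to ACTB, GAPDH and POLR2A, after 48 h chemical treatment of HepaRG cells. Concentration-response spanned eight half-log points up to 100 uM in 0.5% DMSO.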
With `Cc1nn(C)c(Oc2ccccc2)c1C=NOCc1ccc(C(=O)OC(C)(C)C)cc1`, the call was inactive.

Regarding `CCCCOCCOCCOCc1cc2c(cc1CCC)OCO2`, the outcome was inactive.

`S=C(S)NCCNC(=S)S.[Mn+2].[S-]C([S-])=NCCN=C([S-])[S-].[Zn+2]`: the AC50 was 1.36 µM (active) and 1.75 µM (active); the call was inactive.

As to `CCOC(=O)C(C)Oc1ccc(Oc2nc3ccc(Cl)cc3o2)cc1` (stereo unspecified), the result was inactive.

With `CCOC(=O)COc1cc(-n2ncc(C(F)(F)F)c(C)c2=O)c(F)cc1Cl`, the compound was called inactive.

In the case of `CSC(=O)c1cccc2nnsc12`, the call was inactive.

As for `O=C(O)c1ccccc1`, the outcome was inactive.

With `CCCCOC(=O)[C@@H](C)Oc1ccc(Oc2ccc(C(F)(F)F)cn2)cc1`, the compound was classed as inactive.

As for `CCCOC(=O)c1ccc(C(=O)OCCC)nc1`, the outcome was inactive.

With `CC(=O)S[C@@H]1CC2=CC(=O)CC[C@]2(C)[C@H]2CC[C@@]3(C)[C@@H](CC[C@@]34CCC(=O)O4)[C@H]12`, the compound was called inactive.

With `CC(C)CCCCCCc1ccc(O)cc1`, the outcome was inactive.

Turning to `CCC(C)OC(=O)N1CCCCC1CCO` (stereo unspecified), the compound was classed as inactive.

Turning to `OB(O)O`, the result was inactive.

For the compound `C[C@]12C[C@H](O)[C@H]3[C@@H](CCC4=CC(=O)CC[C@@]43C)[C@@H]1CC[C@@H]2C(=O)CO`, the result was inactive.

In the case of `CC(C)(C)[C@@H](O)[C@@H](Cc1ccc(Cl)cc1)n1cncn1`, the call was inactive.

Take `CCCCCOC(=O)COc1cc(N2C(=O)C3=C(CCCC3)C2=O)c(F)cc1Cl`: the call was inactive.

With `CC(C)(c1ccc(O)cc1)c1ccc(O)cc1`, the result was inactive.

As to `C=CCOC(Cn1ccnc1)c1ccc(Cl)cc1Cl` (stereo unspecified), the half-maximal activity concentration (AC50) is 75.5 µM (active).

As for `c1ccc(Nc2ccccc2)cc1`, the outcome was inactive.

For the compound `O=C(Nc1ccc([N+](=O)[O-])cc1Cl)c1cc(Cl)ccc1O`, the AC50 was 2.42 µM (active).

With `CCN(Cc1c(F)cccc1Cl)c1c([N+](=O)[O-])cc(C(F)(F)F)cc1[N+](=O)[O-]`, the result was inactive.

As to `C[C@]12CC[C@@H]3c4ccc(O)cc4C[C@@H](CCCCCCCCCS(=O)CCCC(F)(F)C(F)(F)F)[C@H]3[C@@H]1CC[C@@H]2O` (stereo partly specified), the AC50 was 0.0859 µM (active).

For the compound `C#CCOC(=O)[C@@H](C)Oc1ccc(Oc2ncc(Cl)cc2F)cc1`, the compound was called inactive.

As for `CN(C)C(=O)Nc1ccc(Cl)c(Cl)c1`, the compound was called inactive.

For `CCN(CC)C(=O)c1cccc(C)c1`, the call was inactive.
